# Assay results published in publication PMC11062922 (Nature Chemical Biology, 2023).
# Like-named read-outs stand apart in the source and are kept apart here.
# What was measured:
# CIT = system: CIT; design: species or system human, MV4-11 + K-562 + COLO205 + SK-N-BE2 + OVCAR-8; conditions: compound concentrations:0.3nM, 1nM, 3nM, 10nM, 30nM, 100nM, 300nM, 1000nM,R2:0.97918771846363795,slope:1.88206182244377,EC50 Standard Error, by the legend:Standard error of the EC50 estimation as provided by the drc package.
# MOB1A = system: MOB1A; design: species or system human, MV4-11 + K-562 + COLO205 + SK-N-BE2 + OVCAR-8; conditions: compound concentrations:0.3nM, 1nM, 3nM, 10nM, 30nM, 100nM, 300nM, 1000nM,R2:0.920591021551731,slope:1.01230388230399,EC50 Standard Error, by the legend:Standard error of the EC50 estimation as provided by the drc package.
# PKN2 = system: PKN2; design: species or system human, MV4-11 + K-562 + COLO205 + SK-N-BE2 + OVCAR-8; conditions: compound concentrations:0.3nM, 1nM, 3nM, 10nM, 30nM, 100nM, 300nM, 1000nM,R2:0.99284498309618197,slope:1.0925759067996901,EC50 Standard Error, by the legend:Standard error of the EC50 estimation as provided by the drc package.
# PRKACA = system: PRKACA; design: species or system human, MV4-11 + K-562 + COLO205 + SK-N-BE2 + OVCAR-8; conditions: compound concentrations:0.3nM, 1nM, 3nM, 10nM, 30nM, 100nM, 300nM, 1000nM,R2:0.96854382612038603,slope:0.55494475064464099,EC50 Standard Error, by the legend:Standard error of the EC50 estimation as provided by the drc package.
# PRKACB = system: PRKACB; design: species or system human, MV4-11 + K-562 + COLO205 + SK-N-BE2 + OVCAR-8; conditions: compound concentrations:0.3nM, 1nM, 3nM, 10nM, 30nM, 100nM, 300nM, 1000nM,R2:0.87991730549407599,slope:0.899687988537484,EC50 Standard Error, by the legend:Standard error of the EC50 estimation as provided by the drc package.
# PRKCB = system: PRKCB; design: species or system human, MV4-11 + K-562 + COLO205 + SK-N-BE2 + OVCAR-8; conditions: compound concentrations:0.3nM, 1nM, 3nM, 10nM, 30nM, 100nM, 300nM, 1000nM,R2:0.978843793099339,slope:1.0046603573044399,EC50 Standard Error, by the legend:Standard error of the EC50 estimation as provided by the drc package.
# PRKCD = system: PRKCD; design: species or system human, MV4-11 + K-562 + COLO205 + SK-N-BE2 + OVCAR-8; conditions: compound concentrations:0.3nM, 1nM, 3nM, 10nM, 30nM, 100nM, 300nM, 1000nM,R2:0.97536342523711195,slope:1.1087330186118201,EC50 Standard Error, by the legend:Standard error of the EC50 estimation as provided by the drc package.
# PRKCQ = system: PRKCQ; design: species or system human, MV4-11 + K-562 + COLO205 + SK-N-BE2 + OVCAR-8; conditions: compound concentrations:0.3nM, 1nM, 3nM, 10nM, 30nM, 100nM, 300nM, 1000nM,R2:0.97430848163672201,slope:0.92336588926382501,EC50 Standard Error, by the legend:Standard error of the EC50 estimation as provided by the drc package.
# PRKD1 = system: PRKD1; design: species or system human, MV4-11 + K-562 + COLO205 + SK-N-BE2 + OVCAR-8; conditions: read-out: apparent Kd, n = 1
# PRKCA = system: PRKCA; design: species or system human, MV4-11 + K-562 + COLO205 + SK-N-BE2 + OVCAR-8; conditions: compound concentrations:0.3nM, 1nM, 3nM, 10nM, 30nM, 100nM, 300nM, 1000nM,R2:0.94698851760637903,slope:2.0520697350296202,EC50 Standard Error, by the legend:Standard error of the EC50 estimation as provided by the drc package.
# ADCK1 = conditions: compound concentrations:3nM, 10nM, 30nM, 100nM, 300nM, 1000nM, 3000nM, 30000nM,R2:0.94101841538293196,slope:0.49878905871205997,EC50 Standard Error, by the legend:Standard error of the EC50 estimation as provided by the drc package.
# CSNK2A1;CSNK2A3 = conditions: compound concentrations:3nM, 10nM, 30nM, 100nM, 300nM, 1000nM, 3000nM, 30000nM,R2:0.95393018675228303,slope:1.4690097586887201,EC50 Standard Error, by the legend:Standard error of the EC50 estimation as provided by the drc package.
# CSNK2A2 = conditions: compound concentrations:3nM, 10nM, 30nM, 100nM, 300nM, 1000nM, 3000nM, 30000nM,R2:0.98972333089258602,slope:1.29833762231974,EC50 Standard Error, by the legend:Standard error of the EC50 estimation as provided by the drc package.
# CSNK2B = conditions: compound concentrations:3nM, 10nM, 30nM, 100nM, 300nM, 1000nM, 3000nM, 30000nM,R2:0.92635600361285697,slope:3.98443256783656,EC50 Standard Error, by the legend:Standard error of the EC50 estimation as provided by the drc package.
# EIF3J = conditions: compound concentrations:3nM, 10nM, 30nM, 100nM, 300nM, 1000nM, 3000nM, 30000nM,R2:0.88928942104591402,slope:1.5975809400026999,EC50 Standard Error, by the legend:Standard error of the EC50 estimation as provided by the drc package.
# IRAK3 = conditions: compound concentrations:3nM, 10nM, 30nM, 100nM, 300nM, 1000nM, 3000nM, 30000nM,R2:0.92660925835613905,slope:0.92534849669637798,EC50 Standard Error, by the legend:Standard error of the EC50 estimation as provided by the drc package.
# NQO2 = conditions: compound concentrations:3nM, 10nM, 30nM, 100nM, 300nM, 1000nM, 3000nM, 30000nM,R2:0.94793507341518402,slope:1.3847657393086299,EC50 Standard Error, by the legend:Standard error of the EC50 estimation as provided by the drc package.
# PRKACG = system: PRKACG; design: species or system human, MV4-11 + K-562 + COLO205 + SK-N-BE2 + OVCAR-8; conditions: compound concentrations:0.3nM, 1nM, 3nM, 10nM, 30nM, 100nM, 300nM, 1000nM,R2:0.71933853436235096,slope:7.8735043887932097,EC50 Standard Error, by the legend:Standard error of the EC50 estimation as provided by the drc package.
# SPR = system: SPR; design: species or system human, MV4-11 + K-562 + COLO205 + SK-N-BE2 + OVCAR-8; conditions: read-out: apparent Kd, n = 1
# CSNK1D = system: CSNK1D; design: species or system human, MV4-11 + K-562 + COLO205 + SK-N-BE2 + OVCAR-8; conditions: compound concentrations:0.3nM, 1nM, 3nM, 10nM, 30nM, 100nM, 300nM, 1000nM,R2:0.90408083948088502,slope:1.4813297755061099,EC50 Standard Error, by the legend:Standard error of the EC50 estimation as provided by the drc package.
# [1] = compound concentrations:100 nM and 1000 nM (sheet 'Samples')
compound,measurement,setting,value
CCn1c(-c2nonc2N)nc2c(C#CC(C)(C)O)nc(OCCN)cc21.CCn1c(-c2nonc2N)nc2c(C#CC(C)(C)O)nc(OCCN)cc21.Cl.Cl [GSK902056A],EC50,CIT,279 nM
same,Kd,CIT; read-out: apparent Kd,279 nM
same,EC50,MOB1A,223 nM
same,Kd,MOB1A; read-out: apparent Kd,223 nM
same,EC50,PKN2,401 nM
same,Kd,PKN2; read-out: apparent Kd,401 nM
same,EC50,PRKACA,230 nM
same,Kd,PRKACA; read-out: apparent Kd,212 nM
same,EC50,PRKACB,145 nM
same,Kd,PRKACB; read-out: apparent Kd,145 nM
same,EC50,PRKCB,410 nM
same,Kd,PRKCB; read-out: apparent Kd,401 nM
same,EC50,PRKCD,124 nM
same,Kd,PRKCD; read-out: apparent Kd,124 nM
same,EC50,PRKCQ,58.7 nM
same,Kd,PRKCQ; read-out: apparent Kd,58.7 nM
CCn1c(-c2nonc2N)nc2c(-c3ccccc3)ncc(OCCCN)c21.CCn1c(-c2nonc2N)nc2c(-c3ccccc3)ncc(OCCCN)c21.O=C(O)C(F)(F)F.O=C(O)C(F)(F)F [GSK260205A],potency estimated from few doses,"PRKD1; compound concentrations: 100 nM and 1000 nM (sheet 'Samples'), CATDS: 2.9847294929188299E-2",1340 nM
Cc1cccc(Nc2nc(N[C@H]3CCCC[C@H]3N)ncc2C(N)=O)c1.Cl [GSK986310C],EC50,PRKCA,446 nM
same,Kd,PRKCA; read-out: apparent Kd,272 nM
Entospletinib,EC50,ADCK1,16.4 µM
same,Kd,ADCK1; read-out: apparent Kd,10.5 µM
same,EC50,CSNK2A1;CSNK2A3,1590 nM
same,Kd,CSNK2A1;CSNK2A3; read-out: apparent Kd,1590 nM
same,EC50,CSNK2A2,1310 nM
same,Kd,CSNK2A2; read-out: apparent Kd,1310 nM
same,EC50,CSNK2B,941 nM
same,Kd,CSNK2B; read-out: apparent Kd,941 nM
same,EC50,EIF3J,1610 nM
same,Kd,EIF3J; read-out: apparent Kd,1610 nM
same,EC50,IRAK3,4.71 µM
same,Kd,IRAK3; read-out: apparent Kd,2030 nM
same,EC50,NQO2,295 nM
same,Kd,NQO2; read-out: apparent Kd,131 nM
CCn1c(-c2nonc2N)nc2c(C#CC(C)(C)O)nc(OCCNC)cc21.Cl [GSK949675A],EC50,PRKACG,303 nM
same,Kd,PRKACG; read-out: apparent Kd,262 nM
Cl.NCc1ccc(-c2nc(-c3ccc(Cl)c(O)c3)c(-c3ccncc3)[nH]2)cc1 [SB-476429-A],potency estimated from few doses,SPR; [1],32.3 nM
same,EC50,CSNK1D,300 nM
same,Kd,CSNK1D; read-out: apparent Kd,300 nM
O=C1NC(=O)C(N2CCc3ccccc32)=C1c1ccccc1Cl [SB-373598],potency estimated from few doses,PRKD1; [1],1580 nM
Cn1ncc2c(N)ncnc21 [SKF-18267],potency estimated from few doses,"SPR; compound concentrations: 100 nM and 1000 nM (sheet 'Samples'), CATDS: 4.8201807384516803E-3",876 nM
